High-throughput results from PubChem BioAssay.
Pf Dd2 growth: blocks in vitro growth of P. falciparum Dd2 | AID 1347417 | P. falciparum Dd2 growth, SYBR Green, 72 h | 4.3% of 120,000 active | Potency, µM (top dose mostly 28.9 µM), actives largely listed as inhibitors; active = well fitted inhibition curve with a large enough effect; note: nearly all actives have a fitted effect of over 65% in size
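Infected erythrocytes (Dd2, 0.3% parasitemia, 2.5% hematocrit final) are added to compound in RPMI-1640/Albumax II medium, grown 72 h at 37C in low oxygen, then lysed with saponin/Triton-X containing SYBR Green and read by fluorescence.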
Each line names hits and unclear results; the compound was inactive in the other large screens; ! = not active in a repeat. The full list was thinned out, with hits kept by preference.

O=C(N[C@@H](Cn1ccc(=O)[nH]c1=O)C(=O)O)C1CCCCC1	none
CC(C)NC(=O)N1CCC(N2CC(OCC3CC3)C23CCCCC3)CC1 (configuration not stated)	none
COc1ccc(CNC(=O)c2cc3c(s2)CCN(C(C)=O)C3)cc1	none
O=C(c1cn2cc(-c3ccccc3Cl)n(CC3CC3)c(=O)c2n1)N1CC[C@@H](O)C1	none
COC(=O)c1c(NC(=O)/C=C/c2ccc(OC)cc2)sc2c1CCC2	none
CCN1c2cc(C(=O)Nc3ccc(N(C)C)cc3)ccc2C(=O)N2CCCCCC21 (configuration not stated)	none
COc1ccc(-c2cn3cc(C(=O)NCCO)nc3c(=O)n2CC2CC2)c(F)c1	none
CCCN(CC1CCOC1)S(=O)(=O)c1ccc(C)c(Cl)c1 (configuration not stated)	none
O=C(O)Cn1ccc2cc(OCCc3cccc(-c4cccc(F)c4)c3)cnc21	none
COCCOc1ccc2c(n1)CCN(C(=O)c1ccc(OC)cc1OC)C2	none
COc1cc(-c2n[nH]c(=O)n2CCC(=O)O)ccc1O	none
C=CCC1(CO)CCCN(CCOc2ccc(C)cc2Cl)C1 (configuration not stated)	Pf Dd2 growth 8.9µM
Cc1cc(C(=O)N2CC(F)(F)C[C@H]2c2nc(C3CC3)no2)on1	none
COC1CCOC2(CCN(C(=O)c3ccoc3)CC2)C1 (configuration not stated)	none
COCCc1noc(-c2nnn3c2COC(c2ccc(F)cc2)C3)n1 (configuration not stated)	none
N#Cc1ccc(CN2CCCC3(CNc4ccccc4[S+](=O)([O-])N3)C2)cc1 (configuration not stated)	none
CC(C)OCCCN1C(=O)c2[nH]nc(-c3ccccc3O)c2C1c1ccccc1F (configuration not stated)	Pf Dd2 growth 11µM
Cc1ccc(-c2nc3ncccn3c2Nc2ccc3c(c2)OCCO3)cc1	none
OCC1CN(C2CCC2)CC12CCN(C1CCC1)CC2 (configuration not stated)	none
Cc1nnc2n1CCC(N(C)S(=O)(=O)c1cccnc1)CC2 (configuration not stated)	none
COc1ccc(CN2CCc3nc(C(=O)NCCOc4ccccc4)oc3CC2)cn1	none
CCCCCC(=O)Nc1nc2c(s1)C[C@@H]1[C@](C)(CO)[C@H](O)CC[C@@]1(C)[C@@H]2CC(=O)NCc1ccccc1	none
Cc1noc2c(-c3cccnc3NCCN(C)C)cc(-c3ccccc3)nc12	none
CCCCCNC(=O)CCN(CC)C(=O)c1cc(C)oc1C	none
CN(C)C(=O)NCc1cc2n(n1)CCN(Cc1cn[nH]c1-c1ccccc1)C2	none
CN(C)C(=O)c1cc2c(s1)CCC(C(=O)N1CCN(c3cccc(Cl)c3)CC1)C2 (configuration not stated)	Pf Dd2 growth 5µM
c1ccc(-c2n[nH]c(CC3CCNC3)n2)cc1 (configuration not stated)	none
CC1=C[C@@H](CNC(=O)NC(C)C)[C@H](C(C)C)C[C@H]1CC(=O)NCc1ccccn1	none
CCCCCC(=O)Nc1nc2c(s1)C[C@@H]1[C@](C)(CO)[C@H](O)CC[C@@]1(C)[C@@H]2CC(=O)Nc1cccc(O)c1	Pf Dd2 growth 13µM
COc1ccc(CN2CC3(CCN(S(=O)(=O)C(C)C)CC3)C2=O)cc1	none
O=C1NC(C(=O)NC2CCN(Cc3ccccc3)CC2)Cn2cccc21 (configuration not stated)	none
O=C(c1ccc(C(F)(F)F)cc1)N1CCC2(CC(c3cccnc3)=NO2)C1 (configuration not stated)	none
CC(C)(C)C1CCc2nc(NC(=O)Cc3ccccc3)sc2C1 (configuration not stated)	Pf Dd2 growth 11µM
CCOc1cc(-c2nnc(SCC(=O)NCc3ccccc3)nc2-c2ccc(OC)c(OCC)c2)ccc1OC	Pf Dd2 growth 8.9µM
O=C(Nc1ccc(-c2nnc3n2CCCC3)cc1)Nc1ccccc1Br	none
COc1ccc(-c2onc(C)c2C(=O)NCCSCc2ccco2)cc1	none
O=[S+]([O-])(NC1CCN(c2nc3ncccc3o2)CC1)c1cccs1	none
CCCOC(=O)N1CCC(C(=O)Nc2cccc(-c3cccc(F)c3)c2)CC1	none
COc1ccc(Cn2ccc3nc(C)c(C(=O)NCc4cccc(OC)c4)cc3c2=O)cc1	none
COc1ccc(C(=O)N2CCCC(C(=O)NCc3ccccc3)CCNC(=O)CC2)cc1F (configuration not stated)	none
CCN1CCN(CC(O)COc2cccc(CNCCc3cccc(C)n3)c2)CC1 (configuration not stated)	none
COc1cccc(CC(=O)N2CCC3(CC2)CC(Cc2nc(-c4cccnc4)no2)CCO3)c1 (configuration not stated)	Pf Dd2 growth 8.9µM
Cc1cccc(C)c1OCC(=O)NCC1(N(C)C)CCCCC1	none
CCOc1ccccc1CN1CCC2(CCN(C(=O)Cc3ccccn3)CC2)Oc2ccccc21	Pf Dd2 growth 11µM!
Cc1sc2ccn(CC(C)C)c(=O)c2c1C(=O)N1CCC(C)CC1	none
COC(=O)CNC(=O)N1CCC2(CC1)CC(N(Cc1ccc(F)cc1)C1CC1)CCO2 (configuration not stated)	none
CNC(=O)[C@@H]1CN(C(=O)c2ccc(F)cc2Cl)C[C@H]1COC	none
NC1(C(=O)N2CCCC(N3CCN(Cc4ccc5c(c4)OCO5)CC3)C2)CC1 (configuration not stated)	none
